# Data taken from PubChem BioAssay (NCATS).
# Inconclusive results are not listed. A call without a number means that no potency is given here. Unmarked numbers belong to inactive results. Calls of active or inactive are those of the source. Calls come from the whole dose curve; as a rule, active = well fitted curve in the direction sought with a large enough effect; inconclusive = small, poorly fitted or top-dose-only effect, or another doubt; inactive = no such curve, though single readings can be large; an effect the other way counts as inactive or inconclusive.
# Columns and labels:
# [1] = target: Aldehyde dehydrogenase, mitochondrial (Homo sapiens) (UniProt P05091); assay: qHTS for Inhibitors of the Aldehyde Dehydrogenase Family (ALDH2) Primary screen (AID 2061308); note: nearly all actives have a fitted effect of over 55% in size; note: potency is the fitted concentration of half-maximal effect
# [2] = target: Retinal dehydrogenase 2 (Homo sapiens) (UniProt O94788); assay: qHTS for Inhibitors of the Aldehyde Dehydrogenase Family (ALDH1A2) Confirmation screens (AID 2061314); note: nearly all actives have a fitted effect of over 65% in size; note: potency is the fitted concentration of half-maximal effect
# [3] = target: Retinaldehyde dehydrogenase 3 (Homo sapiens) (UniProt P47895); assay: qHTS for Inhibitors of the Aldehyde Dehydrogenase Family (ALDH1A3) Primary screen (AID 2061315)
# [4] = target: Aldehyde dehydrogenase 1A1 (Homo sapiens) (UniProt P00352); assay: qHTS for Inhibitors of the Aldehyde Dehydrogenase Family (ALDH1A1) Confirmatory screens (AID 2061316); note: nearly all actives have a fitted effect of over 65% in size; note: potency is the fitted concentration of half-maximal effect
# [5] = target: Retinaldehyde dehydrogenase 3 (Homo sapiens) (UniProt P47895); assay: qHTS for Inhibitors of the Aldehyde Dehydrogenase Family (ALDH1A3) Validation screen (AID 2061312); note: nearly all actives have a fitted effect of over 45% in size
# [6] = BET inhibitor-based combinations targeting novel dependencies in MECOM-rearranged (r) AML: OCI-AML3 cell line (AID 2202232); details: Potency: OCI-AML3 viability; note: nearly all actives have a fitted effect of over 35% in size; note: potency is the fitted concentration of half-maximal effect
# How it was run: (§1)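 Cells were plated at 500 per well and exposed to an 11-point dose series of each drug for 48 hr. Viability was measured by CellTiter-Glo luminescence, normalized to DMSO and empty-well controls, and summarized as AUC and per-cell-line Z-AUC.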
# [7] = BET inhibitor-based combinations targeting novel dependencies in MECOM-rearranged (r) AML: HNT-34 cell line (AID 2202234); note: nearly all actives have a fitted effect of over 35% in size; note: potency is the fitted concentration of half-maximal effect
# How it was run: (§2)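 Activity is given as area under the curve and as Z-AUC, mean-centred within each cell line. It comes from 11-point dose curves normalized to DMSO and empty wells. CellTiter-Glo luminescence was read after 48 hr drug exposure of 500 cells/well.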
# [8] = BET inhibitor-based combinations targeting novel dependencies in MECOM-rearranged (r) AML: UCSD-AML1 cell line (AID 2202235); note: nearly all actives have a fitted effect of over 40% in size; note: potency is the fitted concentration of half-maximal effect
# How it was run: as §2
# [9] = BET inhibitor-based combinations targeting novel dependencies in MECOM-rearranged (r) AML: AML-194 cell line (AID 2202237; note: nearly all actives have a fitted effect of over 40% in size; note: potency is the fitted concentration of half-maximal effect)
# How it was run: as §1
# [10] = BET inhibitor-based combinations targeting novel dependencies in MECOM-rearranged (r) AML: MV-4-11 cell line (AID 2202233); note: nearly all actives have a fitted effect of over 45% in size; note: potency is the fitted concentration of half-maximal effect
# How it was run: as §2
# [11] = BET inhibitor-based combinations targeting novel dependencies in MECOM-rearranged (r) AML: SET-2 cell line (AID 2202231); details: SET-2 AML cells viability, CellTiter-Glo luminescence, 48 h; viability: active compounds read low, concentration not given here; note: nearly all actives have a fitted effect of over 35% in size; note: potency is the fitted concentration of half-maximal effect
# How it was run: as §1
# [12] = BET inhibitor-based combinations targeting novel dependencies in MECOM-rearranged (r) AML: AML-191 cell line (AID 2202236; note: nearly all actives have a fitted effect of over 35% in size; note: potency is the fitted concentration of half-maximal effect)
# How it was run: as §1
smiles,measurement,setting,value
CC(=O)Nc1ncc(S(=O)(=O)Nc2cnccc2C(=O)Nc2nc(-c3ccccc3)cs2)s1,Potency,[1],inactive
same,Potency,[2],10.1 µM (active)
same,Potency,[3],inactive
same,Potency,[4],20.1 µM (active)
c1ccc(Cn2c(-c3ccc(OCC(C4CCNCC4)n4c(-c5ccccc5)nc5ccccc54)cc3)nc3ccccc32)cc1 (stereo unspecified),Potency,[1],inactive
same,Potency,[5],inactive
same,Potency,[3],inactive
same,Potency,[6],23.5 µM (active)
same,Potency,[7],18.6 µM (active)
same,Potency,[8],26.3 µM (active)
same,Potency,[9],23.5 µM (active)
Cc1c(NC(=O)OC[C@@H]2COCCN2)cn2ncnc(Nc3ccc4c(cnn4Cc4cccc(F)c4)c3)c12,Potency,[1],inactive
same,Potency,[5],inactive
same,Potency,[3],inactive
same,Potency,[6],10.5 µM (active)
same,Potency,[7],20.9 µM (active)
same,Potency,[9],23.5 µM (active)
Cc1ccc(S(=O)(=O)c2ncccc2[N+](=O)[O-])cc1,Potency,[1],6.31 µM (active)
same,Potency,[2],0.449 µM (active)
C[C@H]1O[C@@H](O[C@H]2[C@@H](O)C[C@H](O[C@H]3[C@@H](O)C[C@H](O[C@H]4CC[C@@]5(C)[C@H](CC[C@@H]6[C@@H]5C[C@@H](O)[C@]5(C)[C@@H](C7=CC(=O)OC7)CC[C@]65O)C4)O[C@@H]3C)O[C@@H]2C)C[C@H](O)[C@@H]1O,Potency,[1],inactive
same,Potency,[5],inactive
same,Potency,[3],inactive
same,Potency,[6],0.118 µM (active)
same,Potency,[10],0.105 µM (active)
same,Potency,[7],0.105 µM (active)
same,Potency,[8],0.132 µM (active)
same,Potency,[9],0.118 µM (active)
COCCOC(=O)C1=C(C)NC2=C(C(=O)CC(c3ccccc3OC)C2)C1c1cccc(O)c1 (stereo unspecified),Potency,[1],inactive
same,Potency,[5],inactive
same,Potency,[3],inactive
same,Potency,[11],16.6 µM (active)
same,Potency,[6],7.42 µM (active)
same,Potency,[10],5.25 µM (active)
same,Potency,[12],14.8 µM (active)
N#Cc1c(-c2cccc([N+](=O)[O-])c2)no[n+]1[O-],Potency,[1],7.94 µM (active)
same,Potency,[2],5.04 µM (active)
same,Potency,[3],inactive
same,Potency,[4],12.7 µM (active)
Cc1ccc(CNc2ccc(N3CCOCC3)cc2)cc1,Potency,[1],inactive
same,Potency,[2],11.3 µM (active)
COc1ccc(C(=O)CC2(O)C(=O)Nc3c(Cl)ccc(Cl)c32)cc1 (stereo unspecified),Potency,[1],inactive
same,Potency,[5],inactive
same,Potency,[3],inactive
same,Potency,[10],inactive
same,Potency,[12],1.05 µM (active)
same,Potency,[9],1.86 µM (active)
CC(=O)Nc1sc2c(c1-c1nc3ccccc3s1)CCN(C(C)C)C2,Potency,[1],inactive
same,Potency,[2],28.3 µM (active)
same,Potency,[3],inactive
Cc1cnc(-c2ccccc2C(C)C)nc1NCc1ccc(-n2ccnn2)cc1,Potency,[1],inactive
same,Potency,[5],inactive
same,Potency,[3],inactive
same,Potency,[8],inactive
same,Potency,[9],inactive
Cn1c(=O)c2c(ncn2CC2OCCO2)n(C)c1=O,Potency,[1],inactive
same,Potency,[5],inactive
same,Potency,[3],inactive
same,viability,[11],103%
same,Potency,[6],inactive
same,Potency,[10],inactive
same,Potency,[7],inactive
same,Potency,[12],inactive
same,Potency,[9],inactive
CS(=O)(=O)N1CCN(c2nc(-c3ccc(Br)cc3)cs2)CC1,Potency,[1],inactive
same,Potency,[2],inactive
same,Potency,[3],inactive
Cn1ncc(Cl)c1-c1cc(C(=O)NC(CN)Cc2ccc(F)c(F)c2)oc1Cl (stereo unspecified),Potency,[1],inactive
same,Potency,[5],inactive
same,Potency,[3],inactive
same,Potency,[6],18.6 µM (active)
same,Potency,[10],11.8 µM (active)
same,Potency,[7],18.6 µM (active)
same,Potency,[8],13.2 µM (active)
same,Potency,[12],20.9 µM (active)
same,Potency,[9],18.6 µM (active)
COC(C)(C)CCn1nc(Nc2c(C)cccc2C)c2cnc(Nc3ccc(OCCN4CCCC4)c(F)c3)nc21,Potency,[1],inactive
same,Potency,[5],inactive
same,Potency,[3],inactive
same,Potency,[11],18.6 µM (active)
same,Potency,[6],20.9 µM (active)
same,Potency,[10],5.25 µM (active)
same,Potency,[8],9.34 µM (active)
same,Potency,[12],14.8 µM (active)
same,Potency,[9],14.8 µM (active)
N#Cc1c(-c2ccc(Cl)cc2)no[n+]1[O-],Potency,[1],7.94 µM (active)
same,Potency,[2],10.1 µM (active)
same,Potency,[3],inactive
Cn1ncc(Cl)c1-c1cc(C(=O)N[C@H](CN)Cc2ccc(F)c(F)c2)sc1Cl,Potency,[1],inactive
same,Potency,[5],inactive
same,Potency,[3],inactive
same,Potency,[11],20.9 µM (active)
same,Potency,[6],18.6 µM (active)
same,Potency,[10],16.6 µM (active)
same,Potency,[7],16.6 µM (active)
same,Potency,[8],13.2 µM (active)
same,Potency,[12],26.3 µM (active)
same,Potency,[9],16.6 µM (active)
Cc1ccc(-c2ccc(=O)n(CC(=O)N(C)C(C)c3ccco3)c2)cc1 (stereo unspecified),Potency,[1],inactive
same,Potency,[2],2.01 µM (active)
same,Potency,[3],inactive
c1nc(NCC2CCCOC2)c2cc(-c3ccc4c(c3)OCO4)ccc2n1 (stereo unspecified),Potency,[1],inactive
same,Potency,[2],11.3 µM (active)
same,Potency,[3],inactive
O=C(NCC#CCSc1nnc(-c2cccc3ccccc23)o1)c1cccs1,Potency,[1],inactive
same,Potency,[2],12.7 µM (active)
same,Potency,[3],inactive
same,Potency,[4],8.96 µM (active)
CCC(=O)NS(=O)(=O)c1ccc(-c2c(-c3ccccc3)noc2C)cc1,Potency,[1],inactive
same,Potency,[5],inactive
same,Potency,[3],inactive
same,viability,[11],114%
same,Potency,[6],inactive
same,Potency,[10],inactive
same,Potency,[7],inactive
same,Potency,[12],inactive
same,Potency,[9],inactive
Cc1cc(-c2nnc3n2CCCCC3)c(C)n1-c1ccc([N+](=O)[O-])cc1,Potency,[1],inactive
same,Potency,[2],22.5 µM (active)
same,Potency,[3],inactive
same,Potency,[4],10.1 µM (active)
CON(C)C(=O)N1N=C(c2cc(F)ccc2F)S[C@@]1(CCCN)c1ccccc1,Potency,[1],inactive
same,Potency,[5],inactive
same,Potency,[3],inactive
same,Potency,[11],0.0295 µM (active)
same,Potency,[6],0.0093 µM (active)
same,Potency,[10],0.0118 µM (active)
same,Potency,[12],0.0132 µM (active)
NC(=O)C1CCN(c2nc(-c3ccc(N4CCCCC4)nc3)cs2)CC1,Potency,[1],inactive
same,Potency,[2],12.7 µM (active)
same,Potency,[3],inactive
O=C(N[C@H]1CCC[C@H](CO)C1)C1CCN(c2nc3cc(Cl)c(-c4ccc(Cl)cc4)cc3o2)CC1,Potency,[1],inactive
same,Potency,[5],inactive
same,Potency,[3],inactive
same,Potency,[11],20.9 µM (active)
same,Potency,[10],23.5 µM (active)
same,Potency,[8],inactive
O=C1CCCC2=C1C(c1ccccc1)N=C(Nc1nc3ccccc3o1)N2 (stereo unspecified),Potency,[1],inactive
same,Potency,[2],inactive
same,Potency,[3],inactive
same,Potency,[4],inactive
CCOc1ccc(NC(=O)NCC2CCCN2c2ccc(OC)cc2)cc1 (stereo unspecified),Potency,[1],inactive
same,Potency,[2],14.2 µM (active)
OCCNC1CCCc2c1[nH]c1ccc(-c3ccccc3)cc21 (stereo unspecified),Potency,[1],inactive
same,Potency,[5],inactive
same,Potency,[3],inactive
same,Potency,[11],11.8 µM (active)
same,Potency,[6],16.6 µM (active)
same,Potency,[10],11.8 µM (active)
same,Potency,[7],14.8 µM (active)
same,Potency,[12],16.6 µM (active)
O=C(Nc1cn[nH]c1-c1nc2ccc(CN3CCOCC3)cc2[nH]1)NC1CC1,Potency,[1],inactive
same,Potency,[5],inactive
same,Potency,[3],inactive
same,Potency,[6],4.68 µM (active)
same,Potency,[10],0.0263 µM (active)
same,Potency,[7],0.332 µM (active)
same,Potency,[8],0.118 µM (active)
same,Potency,[12],2.09 µM (active)
same,Potency,[9],2.09 µM (active)
O=S(=O)(Nc1nccs1)c1ccc(Nc2nc(-c3ccc(F)cc3)cs2)cc1,Potency,[1],inactive
same,Potency,[2],14.2 µM (active)
same,Potency,[3],inactive
same,Potency,[4],11.3 µM (active)
O=C(Nc1ncc(Cc2ccc(C(F)(F)F)cc2)s1)c1ccc(-c2ccc([N+](=O)[O-])cc2)o1,Potency,[1],inactive
same,Potency,[2],22.5 µM (active)
same,Potency,[3],inactive
